Source: PubChem BioAssay (The Scripps Research Institute Molecular Screening Center)
An excerpt weighted towards active compounds, which were near 3.4% of everything screened.
GPR151 ag: activators of human GPR151, primary screen, cell-based, PathHunter beta-arrestin, luminescence | AID 1508602, 2020 | PathHunter beta-arrestin GPR151 cells | activation, % at 11.2 µM | actives 1% (n = 650,000) | G-protein coupled receptor 151 (Homo sapiens), Q8TDV0; in the data active means activation above about 4.9%
FBW7 act: FBW7 E3 ligase activators, primary screen, biochemical, AlphaScreen, human | F-box/WD repeat-containing protein 7 (Homo sapiens), Q969H0 | AlphaScreen FBW7–phospho-cyclin E peptide binding, activator screen | normalized activity (activation), % at 26.1 µM | actives 0.13% (n = 650,000) | AID 1259310, 2017; in the data active means normalized activity above about 1.9%;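 further: purified mutant Fbw7 with reduced substrate affinity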
TEAD-YAP block: TEAD-YAP interaction inhibition, primary screen, TEAD-YAP interaction inhibitor project, luminescence, HEK-TIYL cells; TEAD-Gal4/YAP UAS-luciferase luminescence; actives 1.4% (n = 640,000); inhibition, % at 9.12 µM; AID 1259422, 2018; in the data active means inhibition above about 32%
MITF inh: MITF inhibitors, primary screen, biochemical, AlphaScreen, human; Microphthalmia-associated transcription factor (Homo sapiens), O75030; AlphaScreen MITF homodimerization, bead proximity signal; inhibition, % at 2.6 µM; actives 0.91% (n = 650,000); in the data active means inhibition above about 50%
Target sequence (O75030 whole entry, looked up): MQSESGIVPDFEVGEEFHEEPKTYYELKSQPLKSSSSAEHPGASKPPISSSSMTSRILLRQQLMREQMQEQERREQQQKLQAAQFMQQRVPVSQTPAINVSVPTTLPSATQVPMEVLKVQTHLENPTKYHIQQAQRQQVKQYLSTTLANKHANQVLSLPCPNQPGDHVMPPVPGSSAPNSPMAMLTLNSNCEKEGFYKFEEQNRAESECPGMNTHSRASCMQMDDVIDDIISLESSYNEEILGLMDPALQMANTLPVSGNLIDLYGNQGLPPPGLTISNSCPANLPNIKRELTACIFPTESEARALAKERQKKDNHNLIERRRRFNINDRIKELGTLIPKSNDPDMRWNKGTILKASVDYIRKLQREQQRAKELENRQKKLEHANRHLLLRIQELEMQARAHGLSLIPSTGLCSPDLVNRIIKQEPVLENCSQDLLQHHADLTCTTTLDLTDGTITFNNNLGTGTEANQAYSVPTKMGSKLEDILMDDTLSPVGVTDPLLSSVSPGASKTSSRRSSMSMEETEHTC
MITF confirm: MITF inhibitors, retest of hits, confirmation, biochemical, AlphaScreen, triplicate; shares compounds with MITF inh; AlphaScreen MITF homodimerization, biotin/His-MITF beads; inhibition, % at 2.6 µM; actives 16% (n = 4,700); AID 1259372, 2018;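 active means inhibition above a cutoff derived from the DMSO control wells, cut at about 28% in these data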;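 further: inhibitors lower the bead chemiluminescence by keeping MITF from dimerizing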
AlphaScreen DR: AlphaScreen optical interference compounds, dose response, counter-screen, biochemical, HTS; shares compounds with MITF inh; AlphaScreen optical interference counterscreen, cell-free; IC50, µM; actives 6% (n = 480); AID 1259373, 2018; call rule not given here
AS interf ctr: AlphaScreen optical interference compounds, counter-screen for MITF inhibitor project, biochemical, triplicate. shares compounds with MITF inh. LysRS AlphaScreen counterscreen, signal interference. inhibition, % at 2.6 µM. actives 7.6% (n = 4,700). AID 1259376, 2018;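 active means inhibition above a cutoff derived from the DMSO control wells, cut at about 30% in these data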
Each line names hits and unclear results; the compound was inactive in the other large screens (follow-up assays come after a bar, where shown); ! = not confirmed by another sample.

FC(F)(F)c1ccccc1CN1CCN(Cc2cccc(Cl)c2)CC1	MITF inh 69 | MITF confirm inactive | AS interf ctr inactive
C[C@@H](OCc1ccccc1)[C@@H]1NC(=O)[C@H]2CN(C(=O)NC3CCCCC3)CCN2C1=O	MITF inh 80 | MITF confirm 73 | AlphaScreen DR inactive | AS interf ctr inactive
C/C(=N\Nc1ccccn1)c1ccc(-n2ccnc2)cc1	none
O=C(N/N=C/c1ccc(C(F)(F)F)cc1)c1ccc(O)cc1O	MITF inh 69 | MITF confirm inactive | AS interf ctr inactive
CC1CCC(N2CCN(Cc3ccc([N+](=O)[O-])cc3)CC2)CC1 (stereo not drawn)	MITF inh 65 | MITF confirm inactive | AS interf ctr inactive
CC1CN(CCOc2ccc(F)cc2)CC(C)O1 (stereo not drawn)	MITF inh 53 | MITF confirm inactive | AS interf ctr inactive
Cc1cc(Cl)c(OCCOCCN2CCN(C)CC2)c(Br)c1	MITF inh 77 | MITF confirm inactive | AS interf ctr inactive
CCOc1ccc(OCCN2CCOCC2)cc1	MITF inh 76 | MITF confirm inactive | AS interf ctr inactive
Cc1cccc(CN2CCN(c3ncccn3)CC2)c1	MITF inh 54 | MITF confirm inactive | AS interf ctr inactive
O=S(=O)(Cc1ccccc1)Nc1ccc(Cc2ccncc2)cc1	none
CCCS(=O)(=O)N1CCN(Cc2nc3ccc(OC)cc3[nH]2)CC1	MITF inh 66 | MITF confirm inactive | AS interf ctr inactive
COCCNCC(=O)Nc1ccc(N2CCCCC2)cc1	MITF inh 61 | MITF confirm inactive | AS interf ctr inactive
CN1CCC(N(C)CC(O)COCc2ccccc2Cl)CC1 (stereo not drawn)	MITF inh 87 | MITF confirm inactive | AS interf ctr inactive
CCNS(=O)(=O)c1ccc(Cl)c(Cl)c1	MITF inh 56 | MITF confirm inactive | AS interf ctr inactive
CC1=NN(c2ccccc2)C(=O)/C1=C\c1cc(C)n(-c2cc(C)cc(C)c2)c1C	none
COc1ccc(OC)c(CN2CCCC(C(=O)N3CCCCC3)C2)c1 (stereo not drawn)	MITF inh 78 | MITF confirm inactive | AS interf ctr inactive
CCOc1ccc(/C=N/n2c(C)nc3ccccc3c2=O)cc1	none
COc1ccccc1C(=O)Nc1cc(-c2nc3ccccc3o2)ccc1Cl	none
COc1cc(C(=O)Oc2ccc3c(=O)c(Oc4cc(C)cc(C)c4)coc3c2)cc(OC)c1OC	none
CCC(C)Sc1nnc(NC(=O)C2CC2)s1 (stereo not drawn)	none
COc1cc(OC)c(NC(=O)CSc2nc3ccccc3n2S(C)(=O)=O)cc1Cl	none
O=C(CN1CCCCCCC1)N/N=C/c1ccc(F)c(Br)c1	MITF inh 57 | MITF confirm inactive | AS interf ctr inactive
COc1ccc(OC)c(CN2CCCC(C(=O)N3CCCCCC3)C2)c1 (stereo not drawn)	MITF inh 93 | MITF confirm inactive | AS interf ctr inactive
Cc1ccc(S(=O)(=O)N2CCCC(N3CCOCC3)C2)cc1Cl (stereo not drawn)	none
CC(C)NC(=O)C1CCN(Cc2ccc(Cl)c(Cl)c2)CC1	MITF inh 51 | MITF confirm inactive | AS interf ctr inactive
Cc1ccc2nc(NC(=S)NC(=O)c3ccco3)sc2c1	none
FC(F)(F)c1ccccc1CN1CCN(C2C3CC4CC(C3)CC2C4)CC1 (stereo not drawn)	MITF inh 76 | MITF confirm inactive | AS interf ctr inactive
COc1ccccc1N1CCN(C2CCN(Cc3cccc(F)c3)CC2)CC1	MITF inh 62 | MITF confirm inactive | AS interf ctr inactive
O=C(c1ccccc1)c1ccc(OCCCN2CCCC2)cc1	MITF inh 53.3 | MITF confirm inactive | AS interf ctr inactive
O=C(OCc1ccccc1)/C(=C/c1cccc([N+](=O)[O-])c1)NC(=O)c1ccco1	none
Cc1cccc(C(C)(C)C)c1OCCCN1CCN(C)CC1	MITF inh 68 | MITF confirm inactive | AS interf ctr inactive
OCC1CCCN1c1nc(NCc2ccccc2)c2ncn(-c3ccsc3)c2n1 (stereo not drawn)	none
CSCCC(N=C1NS(=O)(=O)c2ccccc21)C(=O)Nc1cccnc1 (stereo not drawn)	none
CC(CCc1ccccc1)NC(=O)c1cc2c(s1)CS(=O)(=O)C2 (stereo not drawn)	none
Fc1ccccc1CN1CCN(Cc2c[nH]c3ccccc23)CC1	MITF inh 65 | MITF confirm inactive | AS interf ctr inactive
O=C(NCCO)c1ccc2nc(-c3ccco3)c(-c3ccco3)nc2c1	MITF inh 73.9 | MITF confirm 83.2 | AlphaScreen DR inactive | AS interf ctr inactive
COc1ccc(-c2cccc(C(=O)NCCCN3CCCC3=O)c2)cc1	none
O=C(COC(=O)c1ccco1)c1ccc2ccccc2c1	MITF inh 92.3 | MITF confirm inactive | AS interf ctr inactive
C/C(CC(=O)Nc1cccc(Cl)c1C)=N\NC(=O)C(=O)Nc1ccc(C)cc1	none
COc1ccc(Cl)cc1NC(=O)N1CCC(Cn2cnc3ccccc32)CC1	none
O=C(c1cccc(F)c1F)N1CCCCC1	none
O=c1/c(=C\c2ccccc2[N+](=O)[O-])sc2nc(C3COc4ccccc4O3)nn12 (stereo not drawn)	none
CN1CCN(CCOc2ccc(C(=O)c3ccccc3)cc2)CC1	MITF inh 81 | MITF confirm inactive | AS interf ctr inactive
CN(Cc1ccccc1)C1CCN(Cc2cccnc2)CC1	MITF inh 72 | MITF confirm inactive | AS interf ctr inactive
CCOC(=O)c1ccccc1NC(=O)c1ccccc1C	none
CN1C(=O)N(C)C2OC(C3OC4C(O3)N(C)C(=O)N4C)OC21 (stereo not drawn)	MITF inh 55 | MITF confirm inactive | AS interf ctr inactive
Clc1ccccc1CN1CCN(Cc2ccccn2)CC1	MITF inh 74 | MITF confirm inactive | AS interf ctr inactive
